“And” between values parts separate entries of the source, which are not always exact repeats. Equal entries are not always repeated. Inconclusive results are not listed. Where a call stands in place of a potency, no number is given. Unmarked numbers belong to inactive results. The source made the active and inactive calls. The call rests on the fitted dose curve; in most records, active means well fitted curve in the direction sought with a large enough effect; inconclusive means small, poorly fitted or top-dose-only effect, or another doubt; inactive means no such curve, though single readings can be large; an effect the other way counts as inactive or inconclusive.
Columns and labels:
NIH3T3 [1] = test: Cytotoxic Profiling of Annotated Libraries Using Quantitative High-Throughput Screening (AID 1296008); details: Five cell lines viability, CellTiter-Glo ATP luminescence, 48-72 h; max response: active compounds read low; further: nearly all actives have a fitted effect of over 60% in size
Method in brief: (§1)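 Cytotoxicity was measured as CellTiter-Glo ATP luminescence, read after 10 min at room temperature. Compound treatment of the cells lasted 48 or 72 hr at 37 degrees Celsius in a qHTS format.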

HEK293T [2] = test: qHTS assay to identify novel small-molecules to repurpose for Merkel cell carcinoma treatment (AID 1296009); details: MCC and control cell lines, CellTiter-Glo viability, 72 h; at 44.8 µM (top of the series) unless noted; further: nearly all actives have a fitted effect of over 60% in size
Method in brief: (§2)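 Cell viability, measured as CellTiter-Glo luminescence, was normalized between DMSO and no-cell wells. The cells had been exposed to 8- or 11-point compound dilutions for 72 hr at 37 degree celsius.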

MCC-13 = test: as above; details: MCC and control cell lines, CellTiter-Glo viability, 72 h; series mostly up to 46 µM
Method in brief: as §2

MCC-26 = test: as above; details: MCC and control cell lines, CellTiter-Glo viability, 72 h; series mostly up to 46 µM
Method in brief: as §2

MKL-1 = test: as above; details: MCC and control cell lines, CellTiter-Glo viability, 72 h; series mostly up to 46 µM
Method in brief: as §2

MKL-2 = test: as above; details: MCC and control cell lines, CellTiter-Glo viability, 72 h; series mostly up to 46 µM
Method in brief: as §2

UISO = test: as above; details: MCC and control cell lines, CellTiter-Glo viability, 72 h; series mostly up to 46 µM
Method in brief: as §2

WaGa = test: as above; details: MCC and control cell lines, CellTiter-Glo viability, 72 h; series mostly up to 46 µM
Method in brief: as §2

C33A = test: Primary qHTS to identify gynecologic anti-cancer compounds using libraries of approved drugs and bioactive compounds (AID 1345084); details: Gynecologic cancer cell panel viability, ATPlite luminescence, 48 h; series mostly up to 57.5 µM; further: nearly all actives have a fitted effect of over 55% in size
Method in brief: (§3)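 ATP-based viability (ATPlite), 1,000 cells/well, 16 h pre-incubation, 48 h compound at 37 C, 5% CO2, 15 min RT before read.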

CASKI = test: as above; details: Gynecologic cancer cell panel viability, ATPlite luminescence, 48 h; series mostly up to 57.5 µM
Method in brief: as §3

Es-2 = test: as above; details: Gynecologic cancer cell panel viability, ATPlite luminescence, 48 h; series mostly up to 57.5 µM
Method in brief: as §3

HeLa = test: as above; details: Gynecologic cancer cell panel viability, ATPlite luminescence, 48 h; series mostly up to 57.5 µM
Method in brief: as §3

JEG-3 = test: as above; details: Gynecologic cancer cell panel viability, ATPlite luminescence, 48 h; series mostly up to 57.5 µM
Method in brief: as §3

OV90 = test: as above; details: Gynecologic cancer cell panel viability, ATPlite luminescence, 48 h; series mostly up to 57.5 µM
Method in brief: as §3

PA-1 = test: as above; details: Gynecologic cancer cell panel viability, ATPlite luminescence, 48 h; series mostly up to 57.5 µM
Method in brief: as §3

KB-3-1 = test: Cytotoxic Profiling of Annotated Libraries Using Quantitative High-Throughput Screening (AID 1296008); details: Five cell lines viability, CellTiter-Glo ATP luminescence, 48-72 h; max response: active compounds read low; further: nearly all actives have a fitted effect of over 60% in size
Method in brief: as §1

HACAT = test: qHTS assay to identify novel small-molecules to repurpose for Merkel cell carcinoma treatment (AID 1296009); details: MCC and control cell lines, CellTiter-Glo viability, 72 h; at 44.8 µM (top of the series) unless noted; further: nearly all actives have a fitted effect of over 60% in size
Method in brief: as §2

Hek293T [3] = test: Primary qHTS to identify gynecologic anti-cancer compounds using libraries of approved drugs and bioactive compounds (AID 1345084); details: Gynecologic cancer cell panel viability, ATPlite luminescence, 48 h, control line for the selectivity index; series mostly up to 57.5 µM; further: nearly all actives have a fitted effect of over 55% in size
Method in brief: as §3

CAOV3 = test: as above; details: Gynecologic cancer cell panel viability, ATPlite luminescence, 48 h; series mostly up to 57.5 µM
Method in brief: as §3

NIH3T3 [4] = test: qHTS assay to identify novel small-molecules to repurpose for Merkel cell carcinoma treatment (AID 1296009); details: MCC and control cell lines, CellTiter-Glo viability, 72 h; at 44.8 µM (top of the series); further: nearly all actives have a fitted effect of over 60% in size
Method in brief: as §2
Potency means the concentration at half of the fitted maximal effect.

## CCC1Nc2cc(Cl)c(S(N)(=O)=O)cc2S(=O)(=O)N1 (stereo not given)
NIH3T3 [1]
  max response: 3.7%
HEK293T [2]
  outcome: inactive
MCC-13
  Potency: inactive
MCC-26
  Potency: inactive
MKL-1
  Potency: inactive
MKL-2
  Potency: inactive
UISO
  Potency: inactive
WaGa
  Potency: inactive
C33A
  Potency: inactive
CASKI
  Potency: inactive
Es-2
  Potency: inactive
HeLa
  Potency: inactive
JEG-3
  Potency: inactive
OV90
  Potency: inactive
PA-1
  Potency: inactive

## CNCCCCOc1ccccc1Cc1ccccc1
KB-3-1
  max response: 9.62%
MCC-13
  Potency: inactive
MCC-26
  Potency: inactive
MKL-2
  Potency: 18.8 µM (active)
WaGa
  Potency: 18.8 µM (active)
C33A
  Potency: 25.1 µM (active)
HeLa
  Potency: inactive
JEG-3
  Potency: inactive
PA-1
  Potency: inactive

## C/C=C/c1ccc(O)c(OC)c1
NIH3T3 [1]
  max response: -0.28%
HACAT
  outcome: inactive
MCC-13
  Potency: inactive
MCC-26
  Potency: inactive
MKL-1
  Potency: inactive
UISO
  Potency: inactive
WaGa
  Potency: inactive
C33A
  Potency: inactive
CASKI
  Potency: inactive
Es-2
  Potency: inactive
HeLa
  Potency: inactive
Hek293T [3]
  Potency: inactive
JEG-3
  Potency: inactive
OV90
  Potency: inactive
PA-1
  Potency: inactive

## O[C@@H](c1cc(C(F)(F)F)nc2c(C(F)(F)F)cccc12)[C@H]1CCCCN1
KB-3-1
  Potency: 25.9 µM (active)
MKL-1
  Potency: 21.1 µM (active)
MKL-2
  Potency: 2.99 µM (active)
UISO
  Potency: 23.7 µM (active)
C33A
  Potency: 28.2 µM (active)
CAOV3
  Potency: 20 µM (active)

## CCCCCN=C(N)N/N=C/c1c[nH]c2ccc(OC)cc12
KB-3-1
  max response: 1.55%
MCC-26
  Potency: 23.7 µM (active)
MKL-1
  Potency: inactive
MKL-2
  Potency: inactive
UISO
  Potency: 11.9 µM (active)
WaGa
  Potency: inactive

## CCC(CC)(CC(=O)Nc1cccc(/C=C/c2nc(C3CCC3)cs2)c1)C(=O)O
NIH3T3 [1]
  max response: 2.57%
HACAT
  outcome: inactive
MCC-13
  Potency: inactive
MCC-26
  Potency: inactive
MKL-1
  Potency: inactive
UISO
  Potency: inactive
C33A
  Potency: inactive
CASKI
  Potency: inactive

## COc1ccc(C(=O)c2ccccc2)c(O)c1
NIH3T3 [1]
  max response: 2.73%
HEK293T [2]
  outcome: inactive
MCC-13
  Potency: inactive
MCC-26
  Potency: inactive
MKL-1
  Potency: inactive
MKL-2
  Potency: inactive
UISO
  Potency: inactive
WaGa
  Potency: inactive
C33A
  Potency: inactive
CASKI
  Potency: inactive
Es-2
  Potency: inactive
HeLa
  Potency: inactive
Hek293T [3]
  Potency: inactive
JEG-3
  Potency: inactive
OV90
  Potency: inactive
PA-1
  Potency: inactive

## CCc1nn(CCCN2CCN(c3cccc(Cl)c3)CC2)c(=O)n1CCOc1ccccc1
KB-3-1
  max response: 3.08% and -5.51%
MCC-13
  Potency: inactive
MCC-26
  Potency: inactive
C33A
  Potency: inactive
CAOV3
  Potency: inactive
CASKI
  Potency: inactive
Es-2
  Potency: inactive
Hek293T [3]
  Potency: inactive
JEG-3
  Potency: inactive

## CN1CCc2cccc3c2[C@H]1Cc1ccc(O)c(O)c1-3
KB-3-1
  max response: 10.6%
MCC-26
  Potency: inactive
MKL-1
  Potency: 1.33 µM (active)
MKL-2
  Potency: 0.841 µM (active)
WaGa
  Potency: 11.9 µM (active)
CASKI
  Potency: inactive
Hek293T [3]
  Potency: inactive
OV90
  Potency: inactive

## C=C[C@@]1(C)CC(=O)[C@]2(O)[C@@]3(C)[C@@H](O)CCC(C)(C)[C@@H]3[C@H](O)[C@H](OC(C)=O)[C@@]2(C)O1
KB-3-1
  max response: -4.04%
MCC-13
  Potency: inactive
MKL-1
  Potency: inactive
MKL-2
  Potency: inactive
UISO
  Potency: inactive
WaGa
  Potency: inactive
C33A
  Potency: inactive
CAOV3
  Potency: inactive
CASKI
  Potency: inactive
Es-2
  Potency: inactive
HeLa
  Potency: inactive
Hek293T [3]
  Potency: inactive
JEG-3
  Potency: inactive
OV90
  Potency: inactive
PA-1
  Potency: inactive

## CC(C)(C)CC(C)(C)c1ccc(O)c(-n2nc3ccccc3n2)c1
NIH3T3 [1]
  max response: 3.67%
HACAT
  outcome: inactive
MCC-13
  Potency: inactive
MKL-1
  Potency: inactive
MKL-2
  Potency: inactive
UISO
  Potency: inactive
WaGa
  Potency: inactive
C33A
  Potency: inactive
CAOV3
  Potency: inactive
CASKI
  Potency: inactive
Es-2
  Potency: inactive
HeLa
  Potency: inactive
Hek293T [3]
  Potency: inactive
JEG-3
  Potency: inactive
OV90
  Potency: inactive
PA-1
  Potency: inactive

## CN1CCC[C@@H]1CCO[C@](C)(c1ccccc1)c1ccc(Cl)cc1
KB-3-1
  max response: -2.14%
MCC-26
  Potency: inactive
MKL-1
  Potency: 23.7 µM (active)
MKL-2
  Potency: 9.44 µM (active)
UISO
  Potency: 21.1 µM (active)
HeLa
  Potency: inactive
JEG-3
  Potency: 20 µM (active)
OV90
  Potency: 11.2 µM (active)

## CCCCCCCCNC(C)C(O)c1ccc(SC(C)C)cc1 (stereo not given)
KB-3-1
  max response: 7.32%
MKL-2
  Potency: 18.8 µM (active)
HeLa
  Potency: inactive

## FC(F)(F)C(F)(F)C(F)(F)C(F)(F)C(F)(F)C(F)(F)C(F)(F)C(F)(F)Br
NIH3T3 [1]
  max response: -4.33%
HACAT
  outcome: inactive
MCC-13
  Potency: inactive
MCC-26
  Potency: inactive
MKL-1
  Potency: inactive
MKL-2
  Potency: inactive
UISO
  Potency: inactive
WaGa
  Potency: inactive
C33A
  Potency: inactive
CAOV3
  Potency: inactive
CASKI
  Potency: inactive
Es-2
  Potency: inactive
HeLa
  Potency: inactive
Hek293T [3]
  Potency: inactive
JEG-3
  Potency: inactive
OV90
  Potency: inactive
PA-1
  Potency: inactive

## NS(=O)(=O)c1ccc(Cl)c(S(N)(=O)=O)c1
NIH3T3 [1]
  max response: -4.55%
HEK293T [2]
  outcome: inactive
MCC-13
  Potency: inactive
MCC-26
  Potency: inactive
MKL-1
  Potency: inactive
MKL-2
  Potency: inactive
UISO
  Potency: inactive
WaGa
  Potency: inactive
C33A
  Potency: inactive
CASKI
  Potency: inactive
Es-2
  Potency: inactive
HeLa
  Potency: inactive
Hek293T [3]
  Potency: inactive
JEG-3
  Potency: inactive
PA-1
  Potency: inactive

## OCc1ccccn1
NIH3T3 [1]
  max response: -14.5%
HACAT
  outcome: inactive
MCC-13
  Potency: inactive
MCC-26
  Potency: inactive
MKL-1
  Potency: inactive
MKL-2
  Potency: inactive
UISO
  Potency: inactive
WaGa
  Potency: inactive
C33A
  Potency: inactive
CAOV3
  Potency: inactive
CASKI
  Potency: inactive
Es-2
  Potency: inactive
HeLa
  Potency: inactive
Hek293T [3]
  Potency: inactive
JEG-3
  Potency: inactive
OV90
  Potency: inactive
PA-1
  Potency: inactive

## CC(=O)N[C@@H](CCC(=O)O)C(=O)O
NIH3T3 [1]
  outcome: inactive
MCC-13
  Potency: inactive
MCC-26
  Potency: inactive
MKL-1
  Potency: inactive
MKL-2
  Potency: inactive
NIH3T3 [4]
  outcome: inactive
UISO
  Potency: inactive
WaGa
  Potency: inactive
C33A
  Potency: inactive
CAOV3
  Potency: inactive
CASKI
  Potency: inactive
Es-2
  Potency: inactive
HeLa
  Potency: inactive
Hek293T [3]
  Potency: inactive
JEG-3
  Potency: inactive
OV90
  Potency: inactive
PA-1
  Potency: inactive
